# Most compounds without a hit are left out; they make up all but 1.4% or so of the library.
# p53 reactivation = mutant p53 re-activation in reporter cells; H1299 p53-A138V BP100-luciferase reporter, luminescence, 24 h; Potency, µM (titrated, usually from 92.2 µM), for inactives: at the top dose activity change, positive = activation, actives largely listed as activators; 320,000 tested, 0.063% active; AID 504706; also: potency is read from the fitted curve at half-maximal effect; % of control where 0% means no effect; nearly all actives have a fitted effect of over 45% in size
#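 H1299 (p53-null), stable ts p53-A138V + BP100-Luc; 1000 cells/well, Opti-MEM/10% FBS; cpd 4 pt, 1:5; 24 h, 37 deg C, 5% CO2; detection reagent 10 min RT; luminescence.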
# hERG WT inh = KCNH2 (human, wildtype) channel inhibition. activity change, % at 1.84 µM. Q12809. AID 720551. 340,000 tested, 0.37% active. U2OS, BacMam KCNH2, thallium flux FluxOr; active compounds read low;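 active = maximum activity change below -70%; inconclusive = maximum activity change between -70% and -50%; inactive = maximum activity change above -50%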; also: % is scaled to controls: 0 for no effect and ±100 for the full control effect
#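 U2OS cells were transduced with wild-type KCNH2 virus (2.03 x 10^8 / mL) for 4 h at room temperature, then cultured overnight at 37 C. Thallium flux was read with FluxOr dye. Rate constants were normalized to DMSO controls.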
# S-ASM inh = human S-ASM enzyme inhibition; placental ASM, HMU-PC fluorogenic substrate, 60 min; Potency, µM (doses to about 57.5 µM), without a hit: at the highest dose activity change, negative = inhibition, hits mostly inhibitors; 340,000 tested, 0.006% active; AID 504937; also: potency is read from the fitted curve at half-maximal effect
#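 Fluorescence read-out (Ex 386 nm, Em 447 nm) after stopping the reaction at pH 10. Enzyme: ASM from human placenta; substrate HMU-PC0, 9 uM final; 60 min, 37 °C. Compound preincubation 10 min, ambient temperature.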
# uPA surface inh = blocks generation of uPA at the cell surface; Potency, µM (highest dose often 38.3 µM), without a hit: top-dose activity change, negative = inhibition, hits mostly inhibitors; cell surface uPA generation assay, qHTS; 330,000 tested, 0.31% active; active = well fitted inhibition curve with a large enough effect; inconclusive = small, poorly fitted or top-dose-only effect; inactive = no such curve, though single readings can be large or run the other way; tested in mouse RAW 264.7 cells; also: potency is read from the fitted curve at half-maximal effect; % is scaled to controls: 0 for no effect and ±100 for the full control effect; nearly all actives have a fitted effect of over 55% in size
# Mm-Cpn inhibitor = blocks the Methanococcus maripaludis chaperonin Mm-Cpn; AID 504842; 330,000 tested, 0.031% active; purified Mm-Cpn ATPase, ADP Transcreener TR-FRET; Potency, µM (highest dose often 76.9 µM), inactives show top-dose activity, negative = inhibition, usual class: inhibitors; also: potency is read from the fitted curve at half-maximal effect; % is scaled to controls: 0 for no effect and ±100 for the full control effect; nearly all actives have a fitted effect of over 80% in size
#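 25 nM Mm-CPN + cpd, 10 min 37°C; + 10 uM ATP, 30 min 37°C; buffer 30 mM Tris pH 7.4, 100 mM KCl, 5 mM MgCl2, 1 mM DTT; Transcreener ADP HTRF detection 30 min RT.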
# KCNH2 3.1 block = KCNH2 3.1 (human) potassium channel inhibition | U2OS KCNH2 3.1, thallium flux FluxOr; active compounds read low | activity change, % (tested at about 1.8 µM) | 340,000 tested, 0.95% active | AID 720553;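 active = maximum activity change below -70%; inconclusive = maximum activity change from -70% to -50%; inactive = maximum activity change above -50%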;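 also: thallium influx rate constant from kinetic fluorescence after stimulation buffer; % is scaled to controls: 0 for no effect and ±100 for the full control effect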
#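 Steps: virus added to U2OS suspension (4 h, RT, dark); medium with 10% FBS added, cells plated, 37 C overnight; FluxOr/Red40 loading buffer 45 min RT; stimulation buffer, 2 min kinetic read; rate constant normalized.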
# * hit, by the source's call; ? = inconclusive; . = no result given. Unless noted, calls follow the shape of the dose curve; as a rule, active = well fitted curve in the direction sought with a large enough effect; inconclusive = small, poorly fitted or top-dose-only effect, or another doubt; inactive = no such curve, though single readings can be large; an effect the other way counts as inactive or inconclusive.
SMILES,p53 reactivation,hERG WT inh,S-ASM inh,uPA surface inh,Mm-Cpn inhibitor,KCNH2 3.1 block
Cc1ccc(C)c(CN2CCC(CNC(=O)Nc3ccc(Cl)cc3)CC2)c1,12%,-9,-1%,3%,1%,-88*
COCCOC(=O)C1=C(C)NC(=O)NC1c1cccs1 (stereo not given),5%,11,3%,7%,2%,0
O=C(CN1CCC(C(=O)c2ccc(F)cc2)CC1)Nc1ccccc1,-3%,-4,0%,-14%,1%,-20
COCCNC(=O)C1CCN(S(=O)(=O)N2CCC3(CC2)OCCO3)CC1,8%,-8,2%,-6%,0%,-200*
CC1CCN(c2ccc([N+](=O)[O-])cc2C(=O)O)CC1,-2%,-133*,-6%,-4%,1%,-178*
COc1ccc(Nc2nc(Cl)nc(NCc3ccco3)n2)c(OC)c1,-2%,-4,1%,3%,-2%,-2
Cc1ccc(S(=O)(=O)NCc2nnnn2-c2ccc(F)cc2)cc1,.,-8,.,.,.,-20
O=C(COC(=O)c1cc(S(=O)(=O)N2CCOCC2)ccc1F)c1ccccc1,4%,0,2%,2%,3%,10
COc1ccc(C(OCC(O)CN(C)C2CCCCC2)c2ccc(OC)cc2)cc1 (stereo not given),2%,0,-2%,.,0%,-44
CN1C[C@@H]2C(c3ccc(C(F)(F)F)cc3)C3(c4cccnc4)CC2(C3)[C@H]1c1ccccc1 (stereo not given in full),-2%,-8,2%,3%,0%,-85*
O=c1cc(CN2CCN(C/C=C/c3ccccc3)CC2)c2cc(O)ccc2o1,-35%,-133*,2%,-4%,0%,-99*
Cc1cc(N/N=C/c2ccccc2Br)nc2ccccc12,?,-21,-12%,2%,0%,-82*
COC(=O)c1c(-c2ccccc2OC)sc2ccccc12,-8%,.,-4%,?,35µM*,.
Cc1cc(/C=C2\SC(=S)N(Cc3ccco3)C2=O)c(C)n1-c1ccccc1,?,-81*,-2%,-2%,-4%,-23
CN(C)CCCNC(=O)/C(=C\c1ccc(-c2ccc(Br)cc2)o1)NC(=O)c1ccccc1,0%,-36,88%,-11%,1%,-117*
Cc1ccc(C)c(CN2CCC(CNC(=O)Nc3ccc(Br)cc3F)CC2)c1,6%,-19,-3%,2%,1%,-71*
Cc1ccc(-c2cc(C(=O)N3CCN(c4ccccc4O)CC3)c3ccccc3n2)o1,11%,8,476%,-12%,0%,-5
Cc1ccc(S(=O)(=O)Cc2ccc(C(=O)N3CCN(c4cccc(C)c4C)CC3)o2)cc1,.,8,-7%,0.89µM*,-1%,10
Cc1nc(N)[nH]c(=O)c1CCCNc1ccc([N+](=O)[O-])cc1,.,-3,-3%,6%,.,-119*
COc1ccccc1OCC(=O)Nc1ccccc1C(=O)N1CCCCC1,-1%,-7,1%,7%,0%,16
O=C(CNC(=S)N(CCCN1CCOCC1)Cc1cccs1)NCc1ccc(Cl)cc1,-8%,-84*,-1%,-11%,2%,-83*
CCOC(=O)C1=C(COC(=O)c2ccc(OC)c(S(=O)(=O)N3CCOCC3)c2)NC(=O)NC1C (stereo not given),.,-7,10%,4%,.,-15
CCc1cccc2c1Sc1ccccc1CC2N1CCNCC1 (stereo not given),.,2,-1%,-48%,.,-77*
COc1ccc(S(=O)(=O)Cc2ccc(C(=O)N3CCN(c4cccc(C)c4)C(C)C3)o2)cc1 (stereo not given),11%,-8,-3%,5.6µM*,0%,-4
CCOc1ccc(N2C(=O)CC(N3CCN(c4ccc([N+](=O)[O-])cc4)CC3)C2=O)cc1 (stereo not given),.,-10,-21%,-1%,2%,-91*
CN1C(=O)NC(c2ccccc2[N+](=O)[O-])C2=C1CCCC2=O (stereo not given),9%,0,2%,5%,?,-4
COc1ccc(C(=O)N2CCN(c3ccc(NC(=O)c4cccs4)cc3)CC2)cc1,-12%,12,-6%,7%,0%,-92*

# From PubChem BioAssay
